What follows are sequences tested on PXR homodimer (NR concentration 270 nM) (assay: PBM binding z-score (relative to random genomic background probes); higher = stronger binding; sequences stand for … in GC…GCGATTGACAGCGTAGAATGAAGG).
Procedure, shortened: (§1)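 Ligand-free nuclear receptor dimers were bound for 1 h to custom Agilent 4×180K protein-binding microarrays. Detection used antibodies against each partner (one per run). Binding z-scores rest on regression-normalized fluorescence, with random background probes as the reference.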

Sequence	PBM binding z-score
CAAACTAGGTTAAGAGGTCAAAGTCCGCTTCCCG	2.31
CGTCCAAGGTCAGCAGGTCCGTGAAAGCGACGTG	0.631
CGTCATAGTTCAACTAAGGTAACGTAAAGCACGC	1.23
ACCTCTAGGTAAAAGTTCAGTGAATCCCGAGGAT	1.16
GCATATAGGTAATACAAGGTGAAAGCCCGATTGT	-0.12
CGAACTAGGTCATTGACAGTACAGTGAATAGTAA	0.291
AGTCAAAGTTCATTAGGTAACGTAAGATTCAGCT	6.94
TCTTGTAGATCAACCGGAGGTTAAGAAAGATCGA	0.000543
CGAACTAGGTCAGAACAGGCCAGTGAAGGATGAT	-0.233
ATCTCTAGGTAAGACTCAGTTCAGTTAAGAACGC	1.83
AGAATGAGCTTACCAAAGATCAGGGAAACGCTTG	-0.462
GATACAGGATCAAGGCCAGAGTACGCGTATTGAT	-0.0263
CGAACTAGGTCAGAACAGGACTGTGAAGGATGAT	-0.184
GCTGCTAGGGCAACTGATGGTCAGCTAAAGCTCG	-0.96
CTCGAAAGGTCGTGCTCGGGTGAGTATACCAAAC	-0.25
GCTTGTAGATCAAGGTTAAGACAGACTAAGCTAA	-0.263
TCTATTAGCTGATTAGGGCAACCGAAACAGCGGA	-0.871
ACTTACGGGTCAAAGAGGTTATAGCACGCGTATA	2.73
TCTAGTTGGTCAAAGGACACACACTCGAAATGCG	0.4
GCTGCTAGCTCAGGTTGGTCAGCTAACGGGTACG	-0.881

Sequence	PBM binding z-score
GCTGCTAGGTCAACTGATGGGCAGCTAAAGCTCG	-0.949
CGGACTGGGGCATAAGGTTACCATAAGCCAGCCC	-0.0559
CCTACTGGGCCAAAGGTCATTGCTTCCAATGCTC	1.64
TCTATCAGTTGATTAGGGCAACCGAAACAGCGGA	-0.238
TCGAGTAGGTGAGGGGCATTCAGAATGGCGTCGA	-0.342
CCGAATGGGGCATAAGGTTACCATAAGCCAGCCC	-0.466
CGTCCAAGGTCAATGCTAGGTCCGTGAAAGCATT	0.579
CCGACTGGGGCAGAAAGGTTATCATACCATCCGG	0.149
AGAATGAGGTTACCAAAGAGCAGGGAAACGCTTG	-0.21
TCTTGTAGAGCAGCAGGTTAAGAAAGCTGGCCAA	-1.07
CAAACTAGATCACAGAGGTCAAAGTCCGTGCGTA	2.93
CCTACAGGGCCATTCAGAGGTCATTGATCATATG	2.91
CGAACTAGCTCATTGACAGGACAGTGAATAGTAA	0.129
GGAACGAGGGCATTCGGGTTGATAGCATGGCGAT	2.77
CTCGAAAGGTCCTGCTCAGGTGAGTATACCAAAC	-0.684
AGAATGAGGATATACGTAGATCAGGGAAGAAAGT	-0.147
ATCGAAAGGTCTAGGTGAGTATAGAGAAAGGGAA	0.272
TTACCAAGGTGAGCTGAGGTCGTTGATCCAACTC	0.329
GATACAGAGTCAAGGCCAGAGTACGCGTATTGAT	-0.253
CGTCCAAGGTCAGAGAGATCAGTGAATGCCGAGT	0.829

The sequences below were run on RARa:RXR (NR concentration 270 nM, RXRa partner concentration 90 nM) in the same assay as above.
Procedure, shortened: as §1

Sequence	PBM binding z-score
CAAACTAGGTTAAGAGGTCAAAGTCCGCTTCCCG	6.47
CGTCCAAGGTCAGCAGGTCCGTGAAAGCGACGTG	3.08
CGTCATAGTTCAACTAAGGTAACGTAAAGCACGC	2.73
ACCTCTAGGTAAAAGTTCAGTGAATCCCGAGGAT	1.11
GCATATAGGTAATACAAGGTGAAAGCCCGATTGT	0.973
CGAACTAGGTCATTGACAGTACAGTGAATAGTAA	2.03
AGTCAAAGTTCATTAGGTAACGTAAGATTCAGCT	3.77
TCTTGTAGATCAACCGGAGGTTAAGAAAGATCGA	1.25
CGAACTAGGTCAGAACAGGCCAGTGAAGGATGAT	1.18
ATCTCTAGGTAAGACTCAGTTCAGTTAAGAACGC	0.499
AGAATGAGCTTACCAAAGATCAGGGAAACGCTTG	-0.0887
GATACAGGATCAAGGCCAGAGTACGCGTATTGAT	-0.382
CGAACTAGGTCAGAACAGGACTGTGAAGGATGAT	0.787
GCTGCTAGGGCAACTGATGGTCAGCTAAAGCTCG	-0.619
CTCGAAAGGTCGTGCTCGGGTGAGTATACCAAAC	4.22
GCTTGTAGATCAAGGTTAAGACAGACTAAGCTAA	0.922
TCTATTAGCTGATTAGGGCAACCGAAACAGCGGA	0.252
ACTTACGGGTCAAAGAGGTTATAGCACGCGTATA	4.84
TCTAGTTGGTCAAAGGACACACACTCGAAATGCG	1.1
GCTGCTAGCTCAGGTTGGTCAGCTAACGGGTACG	-0.76

Sequence	PBM binding z-score
GCTGCTAGGTCAACTGATGGGCAGCTAAAGCTCG	1.93
CGGACTGGGGCATAAGGTTACCATAAGCCAGCCC	1.48
CCTACTGGGCCAAAGGTCATTGCTTCCAATGCTC	5.98
TCTATCAGTTGATTAGGGCAACCGAAACAGCGGA	0.11
TCGAGTAGGTGAGGGGCATTCAGAATGGCGTCGA	-0.0572
CCGAATGGGGCATAAGGTTACCATAAGCCAGCCC	1.55
CGTCCAAGGTCAATGCTAGGTCCGTGAAAGCATT	4.21
CCGACTGGGGCAGAAAGGTTATCATACCATCCGG	1.85
AGAATGAGGTTACCAAAGAGCAGGGAAACGCTTG	1.71
TCTTGTAGAGCAGCAGGTTAAGAAAGCTGGCCAA	-0.139
CAAACTAGATCACAGAGGTCAAAGTCCGTGCGTA	6.13
CCTACAGGGCCATTCAGAGGTCATTGATCATATG	5.04
CGAACTAGCTCATTGACAGGACAGTGAATAGTAA	0.164
GGAACGAGGGCATTCGGGTTGATAGCATGGCGAT	0.733
CTCGAAAGGTCCTGCTCAGGTGAGTATACCAAAC	0.631
AGAATGAGGATATACGTAGATCAGGGAAGAAAGT	-0.363
ATCGAAAGGTCTAGGTGAGTATAGAGAAAGGGAA	0.406
TTACCAAGGTGAGCTGAGGTCGTTGATCCAACTC	1.72
GATACAGAGTCAAGGCCAGAGTACGCGTATTGAT	-0.181
CGTCCAAGGTCAGAGAGATCAGTGAATGCCGAGT	3.01

Source: the supplement of paper PMC6555819
